Assay outcomes: PubChem BioAssay, National Center for Advancing Translational Sciences (NCATS)
Only some compounds are listed: those with a hit (about 3.3% of all), similar ones and a draw of the others.
HCV inh: blocks hepatitis C virus | Huh7.5.1 HCVcc-Cre infection, luciferase reporter, 44 h | 340,000 compounds, 3.4% hits | AID 651820 | Potency, µM (series often up to 41.8 µM), inactives show at the highest dose activity change, negative = inhibition, most hits filed as inhibitors; active means well fitted inhibition curve with a large enough effect; inconclusive means small, poorly fitted or top-dose-only effect, or another doubt; inactive means no such curve, though single readings can be large or run the other way
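Reporter virus HCVcc-Cre (~0.5 moi) infects cells exposed to compound; seeding density 1,000 cells/well with 4 h settling beforehand. Luminescence, 15 sec read, taken 44 h post-infection following a 15 min RT substrate incubation.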
Vaccinia mCherry: vaccinia inhibition (mCherry reporter); Vaccinia virus mCherry reporter infection, fluorescence; 310,000 compounds, 0.63% hits; Potency, µM (doses to about 36.5 µM), inactives show top-dose activity change, negative = inhibition, usual class: inhibitors; calls by dose curve; tested in A549 cells; further: nearly all actives have a fitted effect of over 35% in size
VACV Venus inh: vaccinia inhibition (Venus reporter); Vaccinia virus Venus reporter expression, fluorescence; Potency, µM (series often up to 36.5 µM), inactives show top-dose activity change, negative = inhibition, actives largely listed as inhibitors; 330,000 compounds, 0.46% hits; calls by dose curve; tested in A549 cells; further: nearly all actives have a fitted effect of over 30% in size
An asterisk follows results filed as active; i = inactive; ? = inconclusive; / = no result given; [ ] = dose if it differs, or a comment. On the % scale 0 is the no-effect control and ±100 the full control effect; potency means the concentration at half of the fitted maximal effect.

SMILES | HCV inh | Vaccinia mCherry | VACV Venus inh
CN(C)c1ccc(/C=C2\CCc3cc(N)ccc32)cc1 | / | -17.3% | -5.0%
Clc1cccc(-n2ncc3c(NCCCN4CCOCC4)ncnc32)c1 | / | -12.0% | -9.7%
COc1ccc(OC)c2sc(N3CCc4ccccc4C3)nc12 | ? | -7.5% | -6.3%
Cc1nn(-c2ccccc2)nc1CNC(=O)c1ncoc1-c1ccccc1 | 10µM* | / | /
O=C1NC2C(=CC(O)C(O)C2O)c2cc3c(cc21)OCO3 (stereo not drawn) | 0.562µM* | ? | 1µM*
Cc1ccc2c(c1)CN(CCC(=O)NCc1cc(C)n(C)n1)CC(C)O2 (stereo not drawn) | / | -17.3% | -11.1%
CCO[C@H]1c2c(ccc3ccc(=O)oc23)OC(C)(C)[C@@H]1O | 2.82µM* | i | -5.9%
CC(C)(C)c1ccc(/C=C/C(=O)c2ccc(NC3=NCCCS3)cc2)cc1 | 11.2µM* | / | /
CC(C)n1cnc2c(NCc3ccccc3)cc(N[C@H](C)CO)cc21 | ? | ? | 14.1µM*
CCOc1ccc(Oc2cc(NC(=O)c3ccco3)cc([N+](=O)[O-])c2)cc1 | ? | -0.3% | -7.1%
COc1ccccc1NS(=O)(=O)c1cc([N+](=O)[O-])ccc1N/N=C/c1c[nH]c2ccccc12 | 15.8µM* | / | /
NC(=O)c1nsc(C(=O)N(c2ccccc2F)C(C(=O)NCc2ccccc2)c2ccc(O)cc2)c1N (stereo not drawn) | ? | -18.0% | -13.5%
Clc1ccc(-c2noc(CSc3nnc(-c4ccncc4)n3-c3ccccc3)n2)cc1 | 3.98µM* | / | /
CCCCCNC(=O)C1CCC(Cn2c(=S)[nH]c3ccccc3c2=O)CC1 (stereo not drawn) | -19.2% | -10.9% | -3.0%
Cn1c(=O)[nH]c(=O)c2c1nc1n(CCO)c(-c3ccccc3)cn21 | / | -8.6% | 7.8%
O=C(Nc1cccc(OCC(=O)N2CCOCC2)c1)c1cccc([N+](=O)[O-])c1 | 8.6% | / | /
Cc1cc(C(=O)Nc2cnn(Cc3ccc(Cl)cc3Cl)c2)no1 | -7.6% | / | /
O=C(O)c1ccccc1NC(=O)C(c1ccccc1)c1ccccc1 | 4.2% | i | -4.9%
Cc1ccccc1Cn1cc(NC(=O)CSc2nc3c(c(C(F)(F)F)n2)CCc2ccccc2-3)cn1 | 12.6µM* | / | /
O=C(CN(Cc1ccco1)Cc1ccco1)Nc1cc(S(=O)(=O)N2CCCCC2)ccc1Cl | 10µM* | / | /
COC(=O)c1c(-c2ccc(SC)cc2)sc2ccc(OC)cc12 | 44.9%[8.37 µM] | i | -23.4%
COc1ccc(OC)c(CNC(=O)c2cc(=O)[nH]c3ccc(S(=O)(=O)N4CCCCC4C)cc23)c1 (stereo not drawn) | / | -13.3% | -8.7%
CCN(CC)S(=O)(=O)c1ccc(-c2nnc(SCC(=O)Nc3nc(C)cs3)o2)cc1 | -2.2% | 5.01µM* | 11.2µM*
Cc1ccc(C)c(S(=O)(=O)N2CCCCC2CCNC(=O)C(=O)NCc2cccnc2)c1 (stereo not drawn) | -24.7% | -30.2% | ?
CCCC[C@@H](C=O)NC(=O)[C@H](CC(C)C)NC(=O)OCc1ccccc1 | / | -19.7%[60.7 µM] | -14.5%[60.7 µM]
SMILES | HCV inh | Vaccinia mCherry | VACV Venus inh
N#Cc1ccc(-c2csc(NC(=O)/C=C/c3cccs3)n2)cc1 | 6.4% | -20.7% | -21.7%
CCC(CO)Oc1cc(NCc2ccc(C(C)(C)C)cc2)c2ncn(C(C)C)c2c1 (stereo not drawn) | 7.94µM* | 12.6µM* | ?
CNC(=O)COc1ccccc1C(=O)Nc1ccccc1 | / | 0.2% | -8.9%
Cc1c(C(=O)NCc2cccc(F)c2)sc2ncnc(NCC3CCCO3)c12 (stereo not drawn) | / | -8.9% | 7.9%
CCN(CCC#N)c1ccc(/C=C/c2ccnc3ccccc23)cc1 | / | 0.4% | -6.9%
CC(=O)[C@H]1CCC2C3CC[C@H]4C[C@@H](O)CC[C@]4(C)C3CC[C@@]21C (stereo partly drawn) | -5.0% | i | -10.1%
CCn1c2ccccc2c2cc(NC(=O)c3cc(C)on3)ccc21 | 14.1µM* | -28.0% | ?
O=C(NCCc1ccc(Cl)cc1)C1CCN(C(=O)c2sccc2-n2cccc2)CC1 | 8.91µM* | -20.8% | -26.7%
CCn1c2ccccc2c2cc(NC(=O)c3ccc(C)c([N+](=O)[O-])c3)ccc21 | ? | -1.7% | 2.0%
